Assay results: PubChem BioAssay AID686979 (National Center for Advancing Translational Sciences (NCATS), 2013)
Screen size: about 420,000 compounds; about 50,000 (12%) were called active. Roughly 26% stayed inconclusive and do not appear here. This is one part of a sample in which actives are shown more often than they occur. Unmarked numbers belong to inactive results. Calls come from the whole dose curve; as a rule, active = well fitted inhibition curve with a large enough effect; inconclusive = small, poorly fitted or top-dose-only effect; inactive = flat fitted curve, though single readings scatter.

Assay: qHTS for Inhibitors of human tyrosyl-DNA phosphodiesterase 1 (TDP1): qHTS in cells in presence of CPT; note: nearly all actives have a fitted effect of over 55% in size
Conditions: chicken DT40 Tdp1-/-;hTDP1 cells + 20 nM CPT, ATP luminescence, 48 h; series mostly up to 46.2 µM; activity change, negative = growth inhibition: at the top concentration
Outline: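 Chicken DT40 Tdp1-/- cells stably complemented with human TDP1 were seeded at 400 cells/well in medium containing 20 nM camptothecin, exposed to pin-transferred compounds, and grown at 37 °C for at least 48 hr. Viability was read as ATP luminescence.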
% is set by controls: 0 for no effect and ±100 for the full control effect; potency is the fitted concentration of half-maximal effect.

Row | Structure (SMILES) | activity change, negative = growth inhibition [%] | Potency
1 | Cc1cc(Nc2cccc(F)c2)n2ncnc2n1 | 5.51 | 
2 | CCCCN(C)c1ccc([N+](=O)[O-])cc1 | -24.4 | 
3 | COc1ccc(CCN2CC(C(=O)NCCN3CCNC3=O)CCC2=O)cc1 (stereo unspecified) | 2.06 | 
4 | CCNC(=S)Nc1cccc(Cl)c1C | -13.1 | 
5 | Cc1nc(CN(C)C(=O)CC2C(=O)NCCN2Cc2ccc(F)cc2)cs1 (stereo unspecified) | 1.54 | 
6 | Cc1cc(C(F)(F)F)nc(SCC(=O)Nc2nccs2)n1 | -8.46 | 
7 | CSC1=NCCN1C(=O)Cc1cccc2ccccc12 | -4.3 | 
8 | CCOc1ccc(OCC)c(Nc2nc3ccccc3n3nnnc23)c1 | -8.29 | 
9 | COc1ccc(C)cc1NC(=O)NCCCCc1ccccc1 | -22.3 | 
10 | CCN(CC)C(=O)Cn1cc(S(=O)(=O)CC(=O)NCc2ccc3c(c2)OCO3)c2ccccc21 | -2.09 | 
11 | O=C(Nc1ccc2c(c1)OCCO2)c1cnccn1 | -10.2 | 
12 | CCc1cc2c(N3CCN(c4nnc(CC)s4)CC3)ncnc2s1 |  | 10.3 µM (active)
13 | O=C(CSc1cn(CC(=O)N2CCOCC2)c2ccccc12)Nc1ccccc1 | -7.68 | 
14 | O=C(O)c1ccc(-n2nc(-c3ccccc3)c3ccccc3c2=O)cc1 | -17.4 | 
15 | COc1cc(SC#N)ccc1N=Cc1c(C)[nH]n(-c2ccc(C)cc2)c1=O |  | 2.59 µM (active)
16 | COc1ccccc1-c1n[nH]nc1C1=CC(=O)CC(C)(C)C1 | 4.17 | 
17 | COC(=O)c1ccc2nc(-c3ccc(Cl)cc3)c(Cc3cccc(F)c3)n2c1 |  | 20.6 µM (active)
18 | COc1cc(OC)c(C(=O)NNC(=O)c2ccccc2-n2cccc2)cc1OC | -11.7 | 
19 | COC(=O)C1=C(C)N(C)C(=S)NC1c1cc(OC)ccc1OC (stereo unspecified) | -20.3 | 
20 | Cc1ccc(C(=O)N2CCc3cc(CNC(=O)c4ccc(Br)cc4)ccc32)cc1 | -84.3 | 
21 | Cc1ccc(F)c(S(=O)(=O)NC(=O)C2(C)CCN2C(=O)CCc2cccs2)c1 (stereo unspecified) | -16.3 | 
22 | CCCCN(CC)CCCNC(=O)c1nn(C)c2c1CS(=O)(=O)c1ccccc1-2 | 5.5 | 
23 | CCOC(=O)C1=C(CSc2nccn2C)NC(=O)NC1c1ccc(OC)cc1 (stereo unspecified) | -2.12 | 
24 | COc1cccc(N2CCN(c3ccc4nnc(CCC(=O)N5CCN(C)CC5)n4n3)CC2)c1 | -12.6 | 
25 | CCN(CC)CCCNC(=S)N(CCO)Cc1cc2cc3c(cc2[nH]c1=O)OCO3 | -8.99 | 
26 | COC(=O)C1[C@H]2SC(C)(C)C(C(=O)OC)N2C(=O)N1Cc1nc2ccccc2s1 (stereo partly specified) | -1.96 | 

Row | Structure (SMILES) | activity change, negative = growth inhibition [%] | Potency
27 | Cc1ccc(NC(=O)CSc2nc(=O)n(CCN(C)C)c3c2CCCC3)c(C)c1 | 3.71 | 
28 | O=C(Nc1ccc(F)cc1)N1CCCC(c2nc3c(nnn3Cc3ccccc3Cl)c(=O)[nH]2)C1 (stereo unspecified) |  | 20.6 µM (active)
29 | Cc1c(Cl)cccc1NC(=O)NCCCN1CCCC1=O | -4.46 | 
30 | O=C(c1ccc2c(c1)N(Cc1ccccc1)C(=O)c1ccccc1S2(=O)=O)N1CCC(Cc2ccccc2)CC1 |  | 8.2 µM (active)
31 | O=C(O)C1CCN(C(=O)OCc2ccccc2)CC1 | 2.35 | 
32 | NC(=O)c1sc(-c2ccsc2)cc1N | 3.43 | 
33 | O=C(OCC(=O)N1CCCCC1)c1ccc(OC(F)(F)F)cc1 | -5.48 | 
34 | O=C(CNS(=O)(=O)c1ccc2c(c1)OCCCO2)N1CCN(c2ccc(F)cc2)CC1 |  | 20.6 µM (active)
35 | COc1cc(NS(=O)(=O)c2cccs2)cc(OC)c1 | -14.8 | 
36 | CCOC(=O)c1cc2c(=O)n3ccccc3nc2n(CC2CCCO2)c1=NC(=O)c1ccc(C(C)(C)C)cc1 (stereo unspecified) | -1.11 | 
37 | CSCCNC(=O)c1ccc2nc(Cc3ccccc3F)oc2c1 | 1.45 | 
38 | CCOc1ccc(NC(=O)CC2C(=O)N(c3ccccc3)C(=O)N2CCOC)cc1 (stereo unspecified) | 7.81 | 
39 | O=C(CN1C(=O)NC2(CCCCCCC2)C1=O)NCc1ccc(F)cc1 |  | 16.4 µM (active)
40 | O=C(CCC(=O)Nc1ccccc1)N/N=C/c1ccccc1F | 15.4 | 
41 | CC(=C/c1ccccc1)/C=N/NC(=O)c1cc(C)oc1C | -28 | 
42 | Cc1cccc(OCC(=O)NCCNC(=O)c2cccnc2)c1 | -1.32 | 
43 | CCC(=O)Nc1ccccc1C(=O)N1CCN(Cc2ccccc2)CC1 | -9.21 | 
44 | CCCCS(=O)(=O)c1oc(-c2cccs2)nc1S(=O)(=O)c1ccccc1 |  | 0.82 µM (active)
45 | COc1ccc(CC(N)C(=O)NC2C(O)[C@H](n3cnc4c(N(C)C)ncnc43)O[C@@H]2CO)cc1 (stereo partly specified) |  | 17.6 µM (active)
46 | Cc1oc(-c2ccccc2Cl)[n+]([O-])c1C |  | 14.6 µM (active)
47 | COc1cc(NC(=O)CSc2nnc3ccc(-c4ccncc4)nn23)cc(OC)c1 | -4.16 | 
48 | CCCN(C(=O)COC(=O)CNS(=O)(=O)c1ccc(NC(C)=O)cc1)C1CCS(=O)(=O)C1 (stereo unspecified) | 1.6 | 
49 | O=C(Nc1cccc(-c2nc3ccccc3[nH]2)c1)c1ccc(C(=O)Nc2cccc(-c3nc4ccccc4[nH]3)c2)cc1 |  | 18.4 µM (active)
50 | CC1(C(=O)NS(=O)(=O)Cc2cccc(Cl)c2)CCN1C(=O)Cc1ccc(Cl)cc1Cl (stereo unspecified) | -18.1 | 
51 | Cc1ccc2c(=O)c(C(=O)c3cccc(Cl)c3)cn(CC(=O)NCc3ccccc3)c2n1 | -3.25 | 
